In all, about 33,000 sequences were measured (“E-score (-0.5 to 0.5)”: median about -0.032, highest 2% from about 0.36 on). Only a selection was taken, and the highest values are over-represented in it overall.
Target: T1, Sko1 (UniProt Q02100)
T1 sequence: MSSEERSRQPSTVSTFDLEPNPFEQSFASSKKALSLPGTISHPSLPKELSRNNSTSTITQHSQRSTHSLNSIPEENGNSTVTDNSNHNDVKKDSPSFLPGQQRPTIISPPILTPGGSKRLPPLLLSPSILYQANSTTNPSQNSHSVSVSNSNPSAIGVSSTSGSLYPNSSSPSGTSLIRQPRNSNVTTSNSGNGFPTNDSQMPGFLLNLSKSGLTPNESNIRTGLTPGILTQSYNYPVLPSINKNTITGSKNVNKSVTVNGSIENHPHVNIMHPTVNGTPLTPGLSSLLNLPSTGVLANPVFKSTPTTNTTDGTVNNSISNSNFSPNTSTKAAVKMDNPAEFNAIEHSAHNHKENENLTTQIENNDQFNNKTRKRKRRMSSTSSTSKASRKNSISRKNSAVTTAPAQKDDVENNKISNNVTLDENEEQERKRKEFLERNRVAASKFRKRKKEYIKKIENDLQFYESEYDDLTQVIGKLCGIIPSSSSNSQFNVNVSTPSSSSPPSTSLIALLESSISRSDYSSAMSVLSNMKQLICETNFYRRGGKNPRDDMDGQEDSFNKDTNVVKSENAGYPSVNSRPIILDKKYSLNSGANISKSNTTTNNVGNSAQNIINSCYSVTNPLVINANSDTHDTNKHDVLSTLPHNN
Assay: PBM E-score (8-mer binding enrichment) (E-score (-0.5 to 0.5)); higher = stronger / more preferred TF binding
Conditions: protein concentration: 200 nM; construct: GST-full length
Description: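 Universal 'all 10-mer' protein binding microarrays (Agilent AMADID 015681) probed with GST-tagged S. cerevisiae TFs (full-length or DBD) made by in vitro transcription/translation (PURExpress), about 100-200 nM. Bound TF was detected with fluorescent anti-GST. Each ungapped 8-mer (which stands for itself and its reverse complement) is scored by the PBM enrichment score (E-score), a modified Wilcoxon-Mann-Whitney statistic from -0.5 to +0.5, computed with the Universal PBM Analysis Suite. Scale: above 0.35 generally sequence-specific binding.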

| Sequence | PBM E-score |
| --- | --- |
| AATACGGA | 0.138 |
| GCACGTCA | 0.477 |
| ATTACGGG | 0.206 |
| AGTCACCC | -0.145 |
| ATCGTAAA | 0.32 |
| CGTAATCA | 0.452 |
| AGGTGAGG | -0.192 |
| AACCGCAC | 0.0215 |
| GACGTATA | 0.453 |
| ACATACGT | 0.459 |
| AAAACGTA | 0.449 |
| ACACGAAT | 0.233 |
| AAGCTCGG | -0.169 |
| CCGCGTCC | -0.00078 |
| ACGTGTAA | 0.386 |
| CGTCTGCC | -0.00999 |
| AACATACG | 0.387 |
| ATTCGACA | -0.09 |
| GGGTGAAC | -0.114 |
| ACCCACGA | -0.0425 |
| AATTACCC | 0.0055 |
| GGAACGGA | -0.185 |
| ATATTTCG | 0.235 |
| ACGTTCGG | 0.0529 |
| AAAACGAC | 0.113 |

| Sequence | PBM E-score |
| --- | --- |
| ATCTTGGC | -0.119 |
| ATTACATC | 0.403 |
| ACGCAACT | 0.355 |
| GTCACGTA | 0.421 |
| CCGCCATC | -0.29 |
| CACTGACA | 0.0149 |
| TAACGCCA | 0.144 |
| ATGATGAC | 0.327 |
| CCGACTCA | -0.246 |
| ACTCCACG | 0.0133 |
| CCGCAACA | 0.165 |
| ACCGTAAG | 0.123 |
| CGTATGAA | 0.361 |
| CTGTGCGC | -0.113 |
| AGTAAACA | 0.0928 |
| ACACTCAG | -0.0491 |
| CGAATACG | 0.406 |
| AGATATTC | 0.0644 |
| TGGTCACA | 0.0263 |
| GAAGTATC | 0.0123 |
| CAACGTCG | 0.222 |
| ACATCAGA | 0.122 |
| CGTCGTAG | 0.0813 |
| ACGACGTG | 0.365 |
| AACTACGC | 0.305 |

| Sequence | PBM E-score |
| --- | --- |
| CACAGTCA | -0.095 |
| GCGTATCA | 0.131 |
| GAAACACC | 0.02 |
| GACGTGAA | 0.358 |
| TGAATGAA | 0.197 |
| AATTGCGA | 0.0547 |
| AACGTAGG | 0.336 |
| ACGTATTC | 0.471 |
| ACGTAGTG | 0.452 |
| ACGTCACT | 0.489 |
| CCCGCAAA | -0.0244 |
| ATCAGTCA | 0.119 |
| ACGCACAG | 0.254 |
| CTGCGTAA | 0.397 |
| CTACGTTA | 0.406 |
| ACGTGGAA | 0.311 |
| AGTCCTTC | -0.375 |
| TATCAGCA | 0.0232 |
| CAAGAGCA | -0.0878 |
| AAAACCGG | -0.128 |
| ACCCGTGA | 0.0498 |
| AAGTCACA | 0.0509 |
| AGTGACTC | -0.0159 |
| AAACGCAA | 0.335 |
| ATAAGAGA | 0.0988 |

| Sequence | PBM E-score |
| --- | --- |
| GCACCGCC | -0.218 |
| ACTGCGTG | 0.131 |
| TAAACGAA | 0.116 |
| ACGTGATC | 0.432 |
| AGCCAATG | -0.049 |
| CCCTACCA | -0.0655 |
| CTATAGGA | 0.0338 |
| CCGTAGAA | -0.14 |
| ATGTCGGC | -0.12 |
| CCGTACAG | -0.22 |
| AGTAATAC | 0.0785 |
| AATTGCGT | 0.448 |
| GGGTTGTA | -0.19 |
| ACCACAAA | 0.0563 |
| ACTACGGG | -0.221 |
| ACTCGCCT | -0.196 |
| CACTGATG | 0.0771 |
| ATACGAAG | 0.223 |
| GCACGTAA | 0.459 |
| AAATGATA | 0.266 |
| AGGCAAGC | -0.126 |
| ATAGCACG | -0.0293 |
| CGTAAAAG | 0.288 |
| CCGTAAGC | -0.0492 |
| CTAACGAA | 0.0318 |

| Sequence | PBM E-score |
| --- | --- |
| TATTACGA | 0.414 |
| ACACCTAC | -0.0103 |
| GTAGGGGA | -0.186 |
| GTACGACA | 0.326 |
| TGGTGCAA | -0.0842 |
| GACGTAAC | 0.467 |
| GCGACGAA | 0.0338 |
| CCTATAGG | -0.205 |
| CGTGAGAA | 0.117 |
| CCCGATAC | -0.0866 |
| AGGCGTAA | 0.206 |
| ACTGCGTA | 0.343 |
| CACCAATG | 0.00918 |
| GACTTTGC | -0.117 |
| CTCATATA | 0.0195 |
| AACGTCCC | -0.0499 |
| AATACTTA | 0.178 |
| AGTATGAG | 0.129 |
| AGGCGCGG | -0.242 |
| GTGCGTCA | 0.456 |
| ACATCCGG | -0.227 |
| GTTCGTCA | 0.367 |
| AATTCGTA | 0.386 |
| AGGGCGAT | -0.0344 |
| CCAGTCTA | -0.255 |

| Sequence | PBM E-score |
| --- | --- |
| TCCCGTAA | 0.11 |
| GCGTGTGA | 0.107 |
| AAGATTAG | 0.062 |
| GCAAGGCA | 0.0267 |
| ACGTCAAG | 0.444 |
| GAACGTTA | 0.18 |
| ACACTACA | 0.167 |
| CTTCAATA | 0.197 |
| GCGTGGTA | -0.0393 |
| CCGTCTTC | -0.306 |
| CTTATGAC | 0.374 |
| ATACGGAA | 0.141 |
| CAAACGCA | 0.0771 |
| ATACTTAG | -0.0209 |
| CTGATGTA | 0.255 |
| ACTTCGGC | -0.00736 |
| CCATGACA | 0.163 |
| CCTGGCTC | -0.137 |
| TAAGCAGA | -0.00339 |
| CGTCAATC | 0.365 |
| AGTGCTGG | -0.111 |
| GCAAAGAC | 0.00382 |
| AAACAGTA | 0.14 |
| GTAACGAA | 0.216 |
| GCGATGAA | -0.0296 |

| Sequence | PBM E-score |
| --- | --- |
| GGAAGCTA | -0.135 |
| ACAACGCC | 0.0338 |
| CAACGTAG | 0.354 |
| CATCCTGA | 0.0812 |
| ACCGGTGG | -0.404 |
| ATGACGCC | 0.449 |
| AGTCATTA | 0.032 |
| AGTGACGC | 0.416 |
| CGTATTAC | 0.387 |
| CCCAGCGC | -0.229 |
| ACCTAACA | 0.056 |
| ACAGTCCG | -0.182 |
| AATTCAAA | 0.193 |
| ACGTGTCG | 0.385 |
| GTCATCAA | 0.33 |
| ACACGTGG | 0.356 |
| AACGTGAT | 0.333 |
| CTAACGGA | 0.007 |
| GAGGTTCC | -0.182 |
| CTTGACGC | 0.262 |
| CCCGTAGG | -0.194 |
| CCAAAGAC | -0.098 |
| ATAAAACC | -0.0531 |
